Here are results for five compounds from PubChem BioAssay.

As usually defined, the inhibition is the relative decrease from the control value, in per cent.

Inconclusive results are not listed. Calls of active or inactive are those of the source.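 Rule for the calls, unless noted: active = inhibition above 50%, about 3 SD of the validation set; inactive = the rest.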

Assay [1] can be described thus: yeast TOR pathway RPL19A-GFP modulators, primary screen, cell-based, S. cerevisiae, multiplex flow cytometry (AID 1862; in the data active = percent of DMSO control GFP below about 86%;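 note: lower values mimic rapamycin by blocking the RPL19A rise seen in DMSO cells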). Particulars: S. cerevisiae RPL19A-GFP strain, flow cytometry fluorescence, 3 h; at 10 µM; stronger effect = lower value. In general terms: In flow cytometry, cells or beads pass a laser one at a time.
Assay [2] in a line: modulators of MEP2-GFP levels in yeast, primary screen, S. cerevisiae, multiplex flow cytometry (AID 1867;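 active = GFP response, as percent of the DMSO control, above the screen-wide mean plus 3 SD, about 139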;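 note: median GFP channel fluorescence of barcode-gated MEP2-GFP cells measured by flow cytometry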). Particulars: S. cerevisiae MEP2-GFP strain, 3 h, at 10 µM, stronger effect = higher value, 100% means same as DMSO wells.
The nature of assay [3]: modulators of CIT2-GFP expression in yeast, primary screen, S. cerevisiae, GFP fusion, multiplex flow cytometry (AID 1870;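 active = percent response above a set limit, the screen-wide mean plus 3 SD, cut at about 130% in these data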;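 note: barcoded CIT2-GFP strain pooled with four other GFP strains with rapamycin as positive control; median GFP fluorescence per well over plate mean of DMSO wells so 100% = DMSO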). The note with it: 3 h, at 10 µM, stronger effect = higher value.
A short description of assay [4]: modulators of LAP4-GFP expression in yeast, primary screen, S. cerevisiae, multiplex flow cytometry (AID 1873;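 active = GFP signal, as percent of the solvent control, above the screen mean plus 3 SD, about 149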). The note with it: 3 h, at 10 µM, stronger effect = higher value.
A short description of assay [5]: modulators of AGP1-GFP expression in yeast TOR pathway, primary screen, cell-based, multiplex flow cytometry, S. cerevisiae (AID 1887;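 active = GFP signal above the screen-wide mean plus 3 SD, that is over about 124.5% of the solvent control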;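 note: AGP1-GFP fusion strain of S. cerevisiae within a five-strain barcoded multiplex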). Particulars: 3 h, at 10 µM, stronger effect = higher value.
A short description of assay [6]: inhibitors of CD8+ T cell-vesicle binding, pilot screen, LFA-1/ICAM-1 modulator project, MLPCN validation set, flow cytometry (AID 2523;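 active = response below a set limit, under 55% cells CD8-positive and vesicle-bound, and CD8 cells' 90th-percentile brightness under 279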;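 for vesicle binding response: mean PE anti-B7-1 fluorescence of CD8+ cells relative to row control; 100% = QL9-loaded vesicles with DMSO vehicle in the same plate row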). The note with it: 2C mouse CD8+ T cells, at 7 µM, stronger effect = lower value; double positive events: measured here: CD8+/vesicle+ event percentage.
Assay [7] has as its target Integrin beta-1 (Homo sapiens) + Integrin alpha-4 (Homo sapiens) (UniProt P13612+P05556). Briefly: inhibition of HUTS-21 binding to VLA-4, pilot screen, VLA-4 allosteric modulator project, U937 cells, HUTS-21 mAb, flow cytometry, validation set (AID 2674).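 Note: antibody binding induced by the VLA-4 ligand LDV present at three times its Kd; 0% = LDV ligand with antibody and no compound and 100% = antibody without LDV.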 Particulars: HUTS-21 LIBS mAb binding, at 6.7 µM, stronger effect = higher value, binding induced by LDV ligand.
Assay [8] can be described thus: superoxide lowering in aged yeast cells, pilot screen, validation compound set (AID 2706;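 active = superoxide response below 65% of plate, a cut near 3 SD across the whole screen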;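 note: yeast exposed to compound for one week at 30 degrees C before staining; 100% = mean of all compound wells on the same plate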). The note with it: S. cerevisiae aging, superoxide DHE fluorescence; at 10 µM; stronger effect = lower value.
Assay [9] has as its target Beta-adrenergic receptor kinase 1 (Homo sapiens) (UniProt P25098). Briefly: GRK2 binders displacing RNA aptamer, biochemical, validation, human GRK2, bead flow cytometry (AID 488806;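 active = aptamer binding inhibition above 30%, about 3 SD of noise from non-fluorescent compounds; inactive = inhibition at or below 30%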). Particulars: bead-bound GRK2, FAM-aptamer displacement, at 10 µM, stronger effect = higher value.
Assay [10] concerns the target Beta-2 adrenergic receptor (Homo sapiens) (UniProt P07550). Kind of assay: beta2AR agonists driving receptor internalization, pilot screen, cell-based, FAP fluorogen, flow cytometry, validation set (AID 504459;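 active = percent response above 42, roughly 3 SD of non-fluorescent test compounds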;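 note: agonist-driven loss of surface beta2AR via internalization measured by FAP dye flow cytometry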). The note with it: Am2.2-beta2AR cells, FAP surface receptor flow cytometry; at 10 µM; stronger effect = higher value.
Assay [11] deals with AP-2 complex subunit beta (Homo sapiens) (UniProt P63010). Briefly: inhibitors of arrestin peptide binding to AP2, pilot screen, biochemical, validation set, GST-AP2 beads, flow cytometry (AID 504541;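 active = inhibition above 54%, about 3 SD of non-fluorescent compounds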;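 note: AP2 carries R879A mutation and is captured from E. coli lysate; bead-bound FITC arrestin peptide fluorescence measuring arrestin peptide binding to AP2; 0% = DMSO wells and 100% = excess unlabeled arrestin peptide control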). Particulars: FITC arrestin peptide, at 10 µM, stronger effect = higher value, AP2 beta2 appendage fragment, R879A mutant.
Assay [12] is described as follows: yeast V-ATPase proton transport modulators, S. cerevisiae, pHLuorin, HTS validation (AID 504600; in the data active = response above about 15%;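 note: plate controls were DMSO for no effect and reference compound for full effect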). The note with it: S. cerevisiae pHLuorin cytosolic pH, at 10 µM, stronger effect = higher value.
Assay [13] has as its system anti-desmoglein-3 scFv antibody binding to human DSG3. Briefly: inhibitors of anti-DSG3 scFv binding to DSG3, pilot screen, biochemical, validation compound set, bead-based, flow cytometry (AID 588368;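 active = binding below the plate cutoff, the plate median minus 3 SD, with a reading above zero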;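 note: signal is the median channel fluorescence of bead-bound GFP antibody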). The note with it: Protein G beads, DSG3-Fc, scFv-GFP binding, at 10 µM, stronger effect = lower value.
Assay [14] is described as follows: inhibitors of fungal efflux pumps CDR1, CDR2, MDR1, pilot screen, validation compound set, multiplex, phenotypic (AID 588506;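 active = efflux inhibition above 0.42, the validation set average plus 4 SD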;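 note: Nile Red retained in cells so higher fluorescence means more efflux inhibition; 0 = negative control wells and 1 = enniatin B 25 µM full block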). Particulars: S. cerevisiae pump-expressing triplex, Nile Red efflux flow cytometry; at 10 µM; stronger effect = higher value; the pumps come from Candida albicans.
Assay [15] has as its target ATP-binding cassette sub-family B member 6 (Homo sapiens) (UniProt Q9NP58). Briefly: ABCB6 transporter inhibitors, pilot screen, K562-ABCB6 cells, flow cytometry, validation set (AID 588550;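 active = inhibition above the screen-wide mean plus 3 SD, about 51%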;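 note: 0% = DMSO wells and 100% = benzethonium chloride 70 µM positive control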). Particulars: K562-ABCB6 porphyrin accumulation, 1 h, at 10 µM, stronger effect = higher value.
A short description of assay [16]: promoters of myeloid differentiation in arrested cells, primary screen, cell-based, GFP/MAC1 double positive, flow cytometry, validation set (AID 588685;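 active = differentiation response of at least 50%, scaled between solvent and reference control, from cells with both markers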;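 note: compound exposure lasts four days before antibody staining and flow analysis; 0% = DMSO wells and 100% = 5 µM fulvestrant positive control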). The note with it: ER-HoxA9 marrow cells, stronger effect = higher value, normalized: vehicle 0, fulvestrant 100.

Sequence of Integrin beta-1 (Homo sapiens) + Integrin alpha-4 (Homo sapiens) (P05556 whole entry, looked up): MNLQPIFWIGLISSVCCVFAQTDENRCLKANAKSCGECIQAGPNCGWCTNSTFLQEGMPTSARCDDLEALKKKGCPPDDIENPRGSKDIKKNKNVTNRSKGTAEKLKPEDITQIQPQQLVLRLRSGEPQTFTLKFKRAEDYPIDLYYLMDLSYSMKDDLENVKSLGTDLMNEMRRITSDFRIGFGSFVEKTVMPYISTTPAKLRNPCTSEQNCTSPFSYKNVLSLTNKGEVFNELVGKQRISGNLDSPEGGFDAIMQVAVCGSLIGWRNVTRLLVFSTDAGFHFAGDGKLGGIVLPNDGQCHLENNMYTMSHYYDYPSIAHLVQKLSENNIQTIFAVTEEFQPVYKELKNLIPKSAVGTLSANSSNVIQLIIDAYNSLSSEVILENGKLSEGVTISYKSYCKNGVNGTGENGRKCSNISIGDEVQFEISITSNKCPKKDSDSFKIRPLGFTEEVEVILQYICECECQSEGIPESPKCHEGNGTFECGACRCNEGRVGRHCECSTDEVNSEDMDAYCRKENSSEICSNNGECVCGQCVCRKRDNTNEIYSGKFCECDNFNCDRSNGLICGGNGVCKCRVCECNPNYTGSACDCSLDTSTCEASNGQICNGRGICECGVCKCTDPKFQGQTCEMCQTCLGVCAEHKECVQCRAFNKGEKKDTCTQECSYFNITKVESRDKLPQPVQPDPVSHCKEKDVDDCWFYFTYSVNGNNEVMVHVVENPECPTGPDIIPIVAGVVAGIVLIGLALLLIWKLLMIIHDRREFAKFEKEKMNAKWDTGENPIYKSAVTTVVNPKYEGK
Sequence of Integrin beta-1 (Homo sapiens) + Integrin alpha-4 (Homo sapiens) (P13612 whole entry, looked up): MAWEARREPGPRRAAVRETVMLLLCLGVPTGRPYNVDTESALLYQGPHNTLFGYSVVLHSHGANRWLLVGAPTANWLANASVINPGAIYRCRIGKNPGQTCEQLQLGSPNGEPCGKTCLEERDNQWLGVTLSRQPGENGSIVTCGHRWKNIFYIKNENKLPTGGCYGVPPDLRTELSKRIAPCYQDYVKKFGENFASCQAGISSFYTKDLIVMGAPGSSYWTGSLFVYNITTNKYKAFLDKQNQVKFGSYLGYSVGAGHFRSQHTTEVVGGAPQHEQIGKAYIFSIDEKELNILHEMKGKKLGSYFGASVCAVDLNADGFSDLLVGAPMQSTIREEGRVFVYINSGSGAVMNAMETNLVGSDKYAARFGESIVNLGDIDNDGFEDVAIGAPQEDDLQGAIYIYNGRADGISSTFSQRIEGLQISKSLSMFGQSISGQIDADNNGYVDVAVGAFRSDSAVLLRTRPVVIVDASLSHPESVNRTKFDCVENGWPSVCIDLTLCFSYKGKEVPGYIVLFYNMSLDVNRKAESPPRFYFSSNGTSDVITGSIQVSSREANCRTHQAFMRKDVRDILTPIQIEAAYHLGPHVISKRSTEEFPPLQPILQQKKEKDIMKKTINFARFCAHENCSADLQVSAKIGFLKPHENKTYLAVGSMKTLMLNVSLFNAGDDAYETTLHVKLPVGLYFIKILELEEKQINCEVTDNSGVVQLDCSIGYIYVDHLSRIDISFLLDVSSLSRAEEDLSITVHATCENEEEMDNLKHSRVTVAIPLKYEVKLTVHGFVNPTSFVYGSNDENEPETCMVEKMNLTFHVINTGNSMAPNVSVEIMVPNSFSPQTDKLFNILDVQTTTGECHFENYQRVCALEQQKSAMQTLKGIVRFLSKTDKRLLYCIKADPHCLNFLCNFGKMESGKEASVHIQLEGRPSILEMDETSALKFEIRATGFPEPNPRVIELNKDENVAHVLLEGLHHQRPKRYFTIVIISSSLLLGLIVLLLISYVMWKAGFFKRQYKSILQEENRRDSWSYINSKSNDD
Sequence of ATP-binding cassette sub-family B member 6 (Homo sapiens) (Q9NP58 whole entry, looked up): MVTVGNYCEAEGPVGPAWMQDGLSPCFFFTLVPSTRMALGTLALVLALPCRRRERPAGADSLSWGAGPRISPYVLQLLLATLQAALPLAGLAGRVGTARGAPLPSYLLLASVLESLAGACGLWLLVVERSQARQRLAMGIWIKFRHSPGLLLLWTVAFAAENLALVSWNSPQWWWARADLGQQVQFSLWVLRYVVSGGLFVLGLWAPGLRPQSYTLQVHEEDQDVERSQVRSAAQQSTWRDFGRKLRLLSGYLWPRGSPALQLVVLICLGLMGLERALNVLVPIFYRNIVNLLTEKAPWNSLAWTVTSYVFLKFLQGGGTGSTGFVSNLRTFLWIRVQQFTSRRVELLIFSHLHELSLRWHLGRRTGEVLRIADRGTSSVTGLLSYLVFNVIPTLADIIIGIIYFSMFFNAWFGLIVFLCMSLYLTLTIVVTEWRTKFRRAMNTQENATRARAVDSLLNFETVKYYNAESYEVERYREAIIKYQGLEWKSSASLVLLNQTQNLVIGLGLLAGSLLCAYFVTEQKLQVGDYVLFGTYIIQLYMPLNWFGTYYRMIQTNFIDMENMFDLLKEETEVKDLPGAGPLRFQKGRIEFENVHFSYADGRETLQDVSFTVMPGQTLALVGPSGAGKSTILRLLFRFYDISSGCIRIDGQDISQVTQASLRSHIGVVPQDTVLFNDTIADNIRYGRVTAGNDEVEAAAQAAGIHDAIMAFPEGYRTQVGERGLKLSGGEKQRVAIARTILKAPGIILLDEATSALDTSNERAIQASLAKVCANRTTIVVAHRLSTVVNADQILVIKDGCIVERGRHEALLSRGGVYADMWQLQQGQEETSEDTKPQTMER
Sequence of AP-2 complex subunit beta (Homo sapiens) (P63010 whole entry, looked up, the tested form may be a part, one chain of several): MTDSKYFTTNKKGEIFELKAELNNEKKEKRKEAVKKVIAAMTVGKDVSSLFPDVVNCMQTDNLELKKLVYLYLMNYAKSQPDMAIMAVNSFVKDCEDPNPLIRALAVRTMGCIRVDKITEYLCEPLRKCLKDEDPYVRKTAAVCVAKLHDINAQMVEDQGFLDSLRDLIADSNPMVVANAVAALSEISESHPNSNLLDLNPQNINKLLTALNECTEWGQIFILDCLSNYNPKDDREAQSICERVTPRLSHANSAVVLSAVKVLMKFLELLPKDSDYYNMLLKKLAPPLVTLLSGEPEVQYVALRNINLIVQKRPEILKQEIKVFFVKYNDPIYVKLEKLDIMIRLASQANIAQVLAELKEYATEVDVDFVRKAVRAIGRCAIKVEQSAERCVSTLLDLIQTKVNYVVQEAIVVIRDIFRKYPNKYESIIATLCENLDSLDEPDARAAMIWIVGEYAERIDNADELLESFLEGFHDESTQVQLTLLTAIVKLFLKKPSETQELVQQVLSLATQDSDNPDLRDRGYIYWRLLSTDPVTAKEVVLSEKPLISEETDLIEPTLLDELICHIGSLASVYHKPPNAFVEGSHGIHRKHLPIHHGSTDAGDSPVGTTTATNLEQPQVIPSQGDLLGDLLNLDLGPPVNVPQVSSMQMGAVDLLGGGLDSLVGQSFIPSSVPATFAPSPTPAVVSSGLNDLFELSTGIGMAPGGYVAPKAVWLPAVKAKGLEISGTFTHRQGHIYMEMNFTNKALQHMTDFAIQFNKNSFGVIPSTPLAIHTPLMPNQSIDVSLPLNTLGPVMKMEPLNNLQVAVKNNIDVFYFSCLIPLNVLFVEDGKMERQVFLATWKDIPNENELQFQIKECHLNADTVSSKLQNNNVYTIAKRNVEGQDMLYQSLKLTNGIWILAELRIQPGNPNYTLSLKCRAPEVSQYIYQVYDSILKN
Sequence of Beta-2 adrenergic receptor (Homo sapiens) (P07550 whole entry, looked up): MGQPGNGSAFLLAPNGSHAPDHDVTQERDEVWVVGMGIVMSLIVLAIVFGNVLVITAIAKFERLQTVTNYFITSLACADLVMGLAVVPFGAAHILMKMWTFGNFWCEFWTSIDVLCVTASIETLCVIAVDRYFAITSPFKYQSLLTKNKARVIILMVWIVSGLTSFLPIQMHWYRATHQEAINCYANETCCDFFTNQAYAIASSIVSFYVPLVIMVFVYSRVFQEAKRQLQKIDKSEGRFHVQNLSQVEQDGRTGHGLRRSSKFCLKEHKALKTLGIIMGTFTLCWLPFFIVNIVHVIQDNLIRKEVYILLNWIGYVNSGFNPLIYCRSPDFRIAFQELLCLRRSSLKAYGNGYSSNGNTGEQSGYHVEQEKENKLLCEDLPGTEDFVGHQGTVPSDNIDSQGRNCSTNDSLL
Sequence of Beta-adrenergic receptor kinase 1 (Homo sapiens) (P25098 whole entry, looked up): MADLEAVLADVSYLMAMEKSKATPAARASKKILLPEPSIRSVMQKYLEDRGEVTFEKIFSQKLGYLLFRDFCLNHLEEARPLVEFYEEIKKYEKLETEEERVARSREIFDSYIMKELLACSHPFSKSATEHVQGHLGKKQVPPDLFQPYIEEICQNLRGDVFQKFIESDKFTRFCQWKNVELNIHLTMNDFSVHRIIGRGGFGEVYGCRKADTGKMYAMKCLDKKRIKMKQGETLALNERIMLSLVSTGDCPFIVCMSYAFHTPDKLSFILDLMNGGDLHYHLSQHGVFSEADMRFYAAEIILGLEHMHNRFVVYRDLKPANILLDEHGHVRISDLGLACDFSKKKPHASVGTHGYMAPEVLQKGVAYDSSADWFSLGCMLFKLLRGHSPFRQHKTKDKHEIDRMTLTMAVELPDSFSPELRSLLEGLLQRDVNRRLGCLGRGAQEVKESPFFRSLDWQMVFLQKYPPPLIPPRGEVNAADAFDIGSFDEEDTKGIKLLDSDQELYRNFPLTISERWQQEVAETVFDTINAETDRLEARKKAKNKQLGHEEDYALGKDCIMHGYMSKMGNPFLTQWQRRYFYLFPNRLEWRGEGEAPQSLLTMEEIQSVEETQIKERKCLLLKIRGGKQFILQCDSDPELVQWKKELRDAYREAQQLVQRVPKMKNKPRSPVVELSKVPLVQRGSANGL

For the compound `CC12CN3CC(C)(CN(C1)C3c1ccc(Cl)cc1Cl)C2=O` (stereo not given), in assay [1], the percent of DMSO control GFP is 103% (inactive). The GFP response vs DMSO was 98.3% (inactive) in assay [2] and 94.7% (inactive) in [4]. Further, in assay [3], the percent response of DMSO control was 112% (inactive). Besides, in [5], the GFP response, % of DMSO is 104% (inactive). For the same compound, the double positive events in assay [6] is 67.5%. Moreover, the vesicle binding response in [6] was 387% (inactive). The inhibition in assay [7] is 5.77% (inactive); in assay [11] it was -0.61% (inactive); in [15], -3% (inactive). The superoxide response (% of plate) in assay [8] is 98.9% (inactive). In addition, in assay [9], the aptamer binding inhibition was 4% (inactive). Moreover, the values for the response in assay [10] and in [12] were -10.5% (inactive) and -0.6% (inactive), respectively. Moreover, in assay [13], the binding (% of control) is 95.1% (inactive). For the same compound, the efflux inhibition (fraction of control) in [14] is -0.01 (inactive). In addition, the differentiation response in assay [16] was -8.55% (inactive).
As for `O=C(N1CCCC1)C12CC3CC(C1)CC(C(=O)N1CCCC1)(C3)C2`, the percent of DMSO control GFP in assay [1] was 99.5% (inactive). The GFP response vs DMSO was 103% (inactive) in [2] and 124% (inactive) in [4]. In addition, the percent response of DMSO control in assay [3] is 101% (inactive). For the same compound, the GFP response, % of DMSO in assay [5] was 101% (inactive). The same compound registered a double positive events in assay [6] of 59.6%. Besides, in assay [6], the vesicle binding response was 219% (inactive). The inhibition in [7] is 9.13% (inactive); in assay [11] it was -3.27% (inactive); in assay [15], 3% (inactive). Also, the superoxide response (% of plate) in [8] was 104% (inactive). For the same compound, in assay [9], the aptamer binding inhibition was -1% (inactive). Moreover, the values for the response in [10] and in assay [12] were -2.88% (inactive) and 0.92% (inactive), respectively. Also, the binding (% of control) in [13] is 101% (inactive). Further, the efflux inhibition (fraction of control) in assay [14] is 0.15 (inactive). For the same compound, the differentiation response in assay [16] was -7.2% (inactive).
Take `O=C(CCC(=O)c1cccs1)c1cccs1`: in assay [1], the percent of DMSO control GFP is 99.5% (inactive). Also, the figures for the GFP response vs DMSO in assay [2] and in assay [4] were 96.3% (inactive) and 72.6% (inactive), respectively. Further, the percent response of DMSO control in assay [3] was 107% (inactive). The GFP response, % of DMSO in [5] was 86.5% (inactive). In addition, in [6], the double positive events amounted to 60.5%. Besides, in assay [6], the vesicle binding response was 125% (inactive). Moreover, the inhibition is -4.52% (inactive) in assay [7], -11.3% (inactive) in assay [11] and 6% (inactive) in [15]. Further, the superoxide response (% of plate) in [8] was 108% (inactive). Moreover, the aptamer binding inhibition in assay [9] was 3% (inactive). Moreover, the results for the response in assay [10] and in assay [12] were -4.9% (inactive) and 1.04% (inactive), respectively. Moreover, the binding (% of control) in [13] is 91.5% (inactive). The efflux inhibition (fraction of control) in assay [14] was -0.1 (inactive). In assay [16], the differentiation response was -20% (inactive).
As for `NS(=O)(=O)c1cc2c(cc1Cl)NCNS2(=O)=O`, the percent of DMSO control GFP in [1] is 99.7% (inactive). Further, the GFP response vs DMSO in assay [2] is 102% (inactive); in [4], 132% (inactive). In assay [3], the percent response of DMSO control was 95.7% (inactive). In [5], the GFP response, % of DMSO was 123% (inactive). The compound also returned a double positive events in [6] of 62.4%. For the same compound, the vesicle binding response in [6] is 245% (inactive). Further, the inhibition in assay [7] is -4.52% (inactive); in [11], -24.8% (inactive); in [15] it was 2% (inactive). The superoxide response (% of plate) in [8] was 89.4% (inactive). Besides, the aptamer binding inhibition in assay [9] was -2% (inactive). Also, the response in [10] was -19.4% (inactive); in [12], 0.56% (inactive). In addition, the binding (% of control) in assay [13] was 105% (inactive). Also, in assay [14], the efflux inhibition (fraction of control) is 0 (inactive). The differentiation response in assay [16] is -11.9% (inactive).
Consider `CN(Cc1c(C(=O)N(C)Cc2ccccc2)nc2ccccn12)CC1Cc2ccccc2O1` (stereo not given), for which, in assay [1], the percent of DMSO control GFP was 98.4% (inactive). For the same compound, the GFP response vs DMSO in assay [2] is 104% (inactive); in assay [4], 89.4% (inactive). Also, in assay [3], the percent response of DMSO control was 98.2% (inactive). The GFP response, % of DMSO in assay [5] was 93.7% (inactive). Also, the double positive events in [6] worked out at 61.4%. Further, the vesicle binding response in [6] is 2590% (inactive). Besides, the inhibition in assay [7] is -11.8% (inactive); in assay [11], -19.1% (inactive); in assay [15] it was 14% (inactive). The superoxide response (% of plate) in [8] was 105% (inactive). In addition, the aptamer binding inhibition in assay [9] was 3% (inactive). The response in [10] was 0.21% (inactive); in [12] it was -0.37% (inactive). Also, the binding (% of control) in assay [13] was 98.2% (inactive). Also, the efflux inhibition (fraction of control) in [14] was 0.17 (inactive). Further, the differentiation response in assay [16] was -2.64% (inactive).
